{"source": "ChEMBL document CHEMBL4513137", "about": "“CO-ADD screening of University of Manchester (UK) compounds”", "note": "Potency and affinity values are given separately.", "data": [{"system": "Cryptococcus neoformans", "details": "Concentration 32 ug.mL-1; ASSAY_TEST Inhibition of Fungal Growth; detection method Resazurin; Absorption (OD600-OD570); plate type 384well; NBS; CORNING #3640", "units": {"Inhibition": "%"}, "values": [{"smiles": "Cc1ccccc1Nc1ccccc1-c1ccc([N+](=O)[O-])cc1", "Inhibition": -1.9}, {"smiles": "O=[N+]([O-])c1ccc(-c2ccccc2N(Cc2ccccc2)c2ccccc2)cc1", "Inhibition": 2.22}, {"smiles": "O=[N+]([O-])c1ccc(-c2c(Nc3ccccc3)ccc3ccccc23)cc1", "Inhibition": 0.54}, {"smiles": "CN(c1ccccc1)c1ccccc1-c1ccc([N+](=O)[O-])cc1", "Inhibition": 1.49}, {"smiles": "O=[N+]([O-])c1ccc2c3ccccc3n(-c3ccccc3)c2c1", "Inhibition": 2.74}, {"smiles": "COc1cccc(Nc2ccccc2)c1-c1c(Cl)cc(Br)cc1Cl", "Inhibition": 9.7}, {"smiles": "COc1ccc(Nc2ccccc2-c2ccc([N+](=O)[O-])cc2)cc1", "Inhibition": 2.27}, {"smiles": "O=[N+]([O-])c1ccc(-c2c(Nc3ccccc3)cccc2-c2ccccc2)cc1", "Inhibition": 2.38}, {"smiles": "CC[C@@H](Nc1ccccc1-c1c(Cl)cc(Br)cc1Cl)c1ccccc1", "Inhibition": 0.76}, {"smiles": "COc1cc([N+](=O)[O-])ccc1-c1c(Nc2ccccc2)cccc1OC", "Inhibition": -2.27}, {"smiles": "O=[N+]([O-])c1ccc(-c2ccccc2Nc2ccccc2)cc1", "Inhibition": 1.06}, {"smiles": "Cc1cc(C)c(Nc2ccccc2-c2ccc([N+](=O)[O-])cc2)c(C)c1", "Inhibition": 1.01}, {"smiles": "N#Cc1ccc(-c2ccccc2Nc2ccccc2)cc1", "Inhibition": 2.95}, {"smiles": "COc1cc([N+](=O)[O-])ccc1-c1ccccc1Nc1ccccc1", "Inhibition": -0.44}, {"smiles": "c1ccc(Nc2ccccc2-c2ncccn2)cc1", "Inhibition": 7.92}, {"smiles": "O=[N+]([O-])c1cc(Cl)c(-c2ccccc2Nc2ccccc2)c(Cl)c1", "Inhibition": -0.86}]}]}
